Each structure is given as a SMILES string. Values joined by “and” are separate entries in the source; they are usually repeats but may differ in a detail not shown here. Equal entries are not always repeated. Results filed as inconclusive are left out. Values without a mark were called inactive. Active and inactive are the calls of the source. Calls follow the shape of the dose curve; as a rule, active = well fitted inhibition curve with a large enough effect; inconclusive = small, poorly fitted or top-dose-only effect; inactive = flat fitted curve, though single readings scatter.

These results are taken from PubChem BioAssay (NCATS).
% is scaled to controls: 0 for no effect and ±100 for the full control effect; potency is read from the fitted curve at half-maximal effect.

One experiment in a line: Drug repurposing screens with cells derived from glioblastoma tumor samples (AID 1345199). Also: nearly all actives have a fitted effect of over 40% in size. To be noted: GBM patient neurospheres viability, ATP luminescence, 48 h; at 45.9 µM (top of the series); tumour line B. In a few lines:
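Four patient lines of CD133+ GBM neurospheres were screened at several concentrations; hits were retested in those lines plus three slower-growing GBM lines, using 48-hour treatment and ATP-based viability.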
As to `CC(C)=C[C@@H]1[C@@H](C(=O)OCc2coc(Cc3ccccc3)c2)C1(C)C`, the activity, negative = cell killing is -21%.

As for `CCN(CC)C(C)C(=O)c1ccccc1` (stereo unspecified), the activity, negative = cell killing was -5.61%.

As to `COc1ccc(C(=O)N2CCCC2=O)cc1`, the activity, negative = cell killing was -4.07%.

In the case of `CC(C)C(Br)C(=O)NC(N)=O` (stereo unspecified), the activity, negative = cell killing was -3.2%.

For `C#C[C@]1(O)CC[C@H]2[C@@H]3CCC4=CC(=O)CCC4=C3C=C[C@@]21CC`, the activity, negative = cell killing was -22.9%.

Turning to `C#C[C@]1(O)C=C[C@H]2[C@@H]3CCC4=CC(=O)CC[C@@H]4[C@H]3CC[C@@]21CC`, the activity, negative = cell killing is -6.47%.

Take `C[C@@H]1CC[C@H]2[C@@H](C)C(=O)O[C@@H]3O[C@@]4(C)CC[C@@H]1[C@]32OO4`: the activity, negative = cell killing was -29.6%.

Turning to `CNC(C)Cc1ccccc1OC` (stereo unspecified), the activity, negative = cell killing was -11.6%.

On to `CC(Cc1ccccc1)NCc1ccccc1Cl` (stereo unspecified), for which the activity, negative = cell killing is -13.4%.

With `CC(C)NCC(O)c1ccc(N)c(C#N)c1` (stereo unspecified), the activity, negative = cell killing was -10.3%.

Regarding `CCN(CC)CCOC(=O)C(C)(c1ccccc1)c1ccccc1`, the activity, negative = cell killing was -27.8%.

`COP(=S)(OC)Oc1ccc(S(N)(=O)=O)cc1`: the activity, negative = cell killing was -9.2%.

As to `C[N+](C)(C)CCOC(=O)C(O)(c1ccccc1)c1ccccc1`, the activity, negative = cell killing was -4.79%.

As for `CCC1(c2ccccc2)CCC(=O)NC1=O` (stereo unspecified), the activity, negative = cell killing was -10.4%.

In the case of `Oc1ccc([C@H]2CNCc3c2ccc(O)c3O)cc1O`, the activity, negative = cell killing was -19.9%.

Take `CCOC(=O)NC(O)C(Cl)(Cl)Cl` (stereo unspecified): the activity, negative = cell killing was -7.26%.

`C[C@H]1CNCCc2ccc(Cl)cc21`: the activity, negative = cell killing is -18.8%.

With `CC(C)(C)OC(=O)c1ncn2c1[C@@H]1CCCN1C(=O)c1c(Br)cccc1-2`, the activity, negative = cell killing was -9.06%.

For the molecule `NC(=O)OCCCc1ccccc1`, the activity, negative = cell killing was 0.315%.

On to `C[C@]12CC[C@H](O)CC1=CC[C@@H]1[C@@H]2CC[C@]2(C)C(=O)CC[C@@H]12`, for which the activity, negative = cell killing is -4.02%.

With `OC(O)C(Cl)(Cl)Cl`, the activity, negative = cell killing was -7.9%.

Regarding `CCCCC1C(=O)NC(=O)N(C2CCCCC2)C1=O` (stereo unspecified), the activity, negative = cell killing is 0.883%.

As for `CN1C[C@@H](NS(=O)(=O)N(C)C)C[C@@H]2c3cccc4c3c(cn4C)C[C@H]21`, the activity, negative = cell killing was -15.4%.

`C[C@]12CC[C@H]3[C@@H](CCC4=CC(=O)CC[C@@H]43)[C@@H]1CC[C@@H]2O`: the activity, negative = cell killing is 2.47% and -10.2%.

Staying with this experiment, now noted: GBM patient neurospheres viability, ATP luminescence, 48 h; at 45.9 µM (top of the series); tumour line D.
In the case of `CC(C)=C[C@@H]1[C@@H](C(=O)OCc2coc(Cc3ccccc3)c2)C1(C)C`, the activity, negative = cell killing was -13.8%.

In the case of `CCN(CC)C(C)C(=O)c1ccccc1` (stereo unspecified), the activity, negative = cell killing was -24.9%.

Consider `COc1ccc(C(=O)N2CCCC2=O)cc1`, for which the activity, negative = cell killing was -13.6%.

For `CC(C)C(Br)C(=O)NC(N)=O` (stereo unspecified), the activity, negative = cell killing is -12.7%.

In the case of `C#C[C@]1(O)CC[C@H]2[C@@H]3CCC4=CC(=O)CCC4=C3C=C[C@@]21CC`, the activity, negative = cell killing is -22%.

For the molecule `C#C[C@]1(O)C=C[C@H]2[C@@H]3CCC4=CC(=O)CC[C@@H]4[C@H]3CC[C@@]21CC`, the activity, negative = cell killing was -10.7%.

As for `CNC(C)Cc1ccccc1OC` (stereo unspecified), the activity, negative = cell killing was -21%.

`CC(Cc1ccccc1)NCc1ccccc1Cl` (stereo unspecified): the activity, negative = cell killing was -38.9%.

Take `CC(C)NCC(O)c1ccc(N)c(C#N)c1` (stereo unspecified): the activity, negative = cell killing is -5.78%.

`COP(=S)(OC)Oc1ccc(S(N)(=O)=O)cc1`: the activity, negative = cell killing is -4.94%.

With `C[N+](C)(C)CCOC(=O)C(O)(c1ccccc1)c1ccccc1`, the activity, negative = cell killing was -23.3%.

For the molecule `CCC1(c2ccccc2)CCC(=O)NC1=O` (stereo unspecified), the activity, negative = cell killing is -10.3%.

`Oc1ccc([C@H]2CNCc3c2ccc(O)c3O)cc1O`: the activity, negative = cell killing is -11.1%.

As to `CCOC(=O)NC(O)C(Cl)(Cl)Cl` (stereo unspecified), the activity, negative = cell killing was -2.34%.

With `C[C@H]1CNCCc2ccc(Cl)cc21`, the activity, negative = cell killing is -14.1%.

In the case of `CC(C)(C)OC(=O)c1ncn2c1[C@@H]1CCCN1C(=O)c1c(Br)cccc1-2`, the activity, negative = cell killing was -11.3%.

As for `NC(=O)OCCCc1ccccc1`, the activity, negative = cell killing is -23.1%.

On to `OC(O)C(Cl)(Cl)Cl`, for which the activity, negative = cell killing was -0.425%.

In the case of `CCCCC1C(=O)NC(=O)N(C2CCCCC2)C1=O` (stereo unspecified), the activity, negative = cell killing is 0.724%.

Turning to `CN1C[C@@H](NS(=O)(=O)N(C)C)C[C@@H]2c3cccc4c3c(cn4C)C[C@H]21`, the activity, negative = cell killing is -25.6%.

The same experiment, now with this note: GBM patient neurospheres viability, ATP luminescence, 48 h; at 46 µM (top of the series); tumour line A.
With `CCN(CC)C(C)C(=O)c1ccccc1` (stereo unspecified), the activity, negative = cell killing was -22.4%.

For the molecule `CC(C)C(Br)C(=O)NC(N)=O` (stereo unspecified), the activity, negative = cell killing is -8.61%.

With `CNC(C)Cc1ccccc1OC` (stereo unspecified), the activity, negative = cell killing is -24.5%.

As to `CC(C)NCC(O)c1ccc(N)c(C#N)c1` (stereo unspecified), the activity, negative = cell killing is -34.1%.

For `CCC1(c2ccccc2)CCC(=O)NC1=O` (stereo unspecified), the activity, negative = cell killing is -28.9%.

Take `Oc1ccc([C@H]2CNCc3c2ccc(O)c3O)cc1O`: the activity, negative = cell killing is -27.2%.

Turning to `CCOC(=O)NC(O)C(Cl)(Cl)Cl` (stereo unspecified), the activity, negative = cell killing was -17.3%.

As to `OC(O)C(Cl)(Cl)Cl`, the activity, negative = cell killing is -19%.

Regarding `CCCCC1C(=O)NC(=O)N(C2CCCCC2)C1=O` (stereo unspecified), the activity, negative = cell killing is -28.6%.

The experiment is the same for the next values; noted with them: GBM patient neurospheres viability, ATP luminescence, 48 h; tumour line A.
Regarding `C#C[C@]1(O)CC[C@H]2[C@@H]3CCC4=CC(=O)CCC4=C3C=C[C@@]21CC`, the Potency is 10 µM (active).

Take `CC(Cc1ccccc1)NCc1ccccc1Cl` (stereo unspecified): the Potency was 14.1 µM (active).

For `CCN(CC)CCOC(=O)C(C)(c1ccccc1)c1ccccc1`, the Potency was 10 µM (active).

For `COc1ccc2[nH]cc(CCN(C(C)C)C(C)C)c2c1`, the Potency is 44.7 µM (active).

For the molecule `C[C@H]1CNCCc2ccc(Cl)cc21`, the Potency is 11.2 µM (active).

In the case of `COP(=O)(OC)OC=C(Cl)Cl`, the Potency is 7.08 µM (active).

For the molecule `C[C@]12CC[C@H](O)CC1=CC[C@@H]1[C@@H]2CC[C@]2(C)C(=O)CC[C@@H]12`, the Potency is 22.4 µM (active).

Regarding `CN1C[C@@H](NS(=O)(=O)N(C)C)C[C@@H]2c3cccc4c3c(cn4C)C[C@H]21`, the Potency is 10 µM (active).
